These results are taken from ChEMBL document CHEMBL4513216, “Probing the Open Global Health Chemical Diversity Library for Multistage-Active Starting Points for Next-Generation Antimalarials” (ACS Infect Dis, 2020).

Among all 69,000 compounds or so, about 8,600 (12%) showed an effect of 50% or more. For the sample, strong results were picked, then their nearest neighbours and some compounds at random.

The assay has as its system Plasmodium berghei. The assay is described as follows: Screen against P. berghei liver stage (PbLuc), transformed with Luciferase, at 10uM. Type of assay: functional, HepG2. Particulars: tested at 10 uM.
Turning to `CSc1ccc(C(O)CNS(=O)(=O)C2CC2)cc1` (configuration not stated), the INHIBITION is on record as 44.9%.

Take `Cc1ccc2oc(C(=O)N3CCCC(n4cccn4)C3)cc2n1` (configuration not stated): the INHIBITION was -32.55%.

In the case of `CC(=O)NS(=O)(=O)c1ccc(F)cc1C(F)(F)F`, the INHIBITION came to 35%.

Regarding `CC(C)COc1cncc(N2CCCC(CC(N)=O)C2)n1` (configuration not stated), the INHIBITION is on record as 4.82%.

As to `CN(Cc1cnc(N)nc1)C(=O)C1CCN(C(=O)C2CCCC2)CC1`, the INHIBITION is 44.3%.

On to `c1csc(CN2CCc3onc(Cn4cccc4)c3C2)c1`, for which the INHIBITION is recorded as 2.41%.

For `CC(=O)N1CCC2(C=C(C(=O)NC3CC3)c3ccccc32)CC1`, the INHIBITION stood at -25.8%.

For the compound `Cc1nc(CN(C)C2CCN(CCc3cccs3)C2)no1` (configuration not stated), the INHIBITION worked out at 39.2%.

With `Cc1nc(COC[C@@H]2CC[C@H]3[C@H](CCN3S(C)(=O)=O)O2)cs1`, the INHIBITION is listed as 25%.

For the compound `CN1CCN(C2CCN(Cc3nc(-c4ccoc4)no3)CC2)C1=O`, the INHIBITION worked out at 59.4%.

As to `Cc1cc(-c2cnc(N3CCNC(=O)C3)nc2-c2ccc(C)o2)on1`, the INHIBITION stood at 35.8%.

In the case of `COCC(=O)N1CCC2(CCCN(Cc3ccc(Cl)cc3)CC2)CC1`, the INHIBITION is recorded as 17.6%.

Turning to `O=C1CC2(CCN(CCO)CC2)CN1Cc1cc(F)cc(F)c1`, the INHIBITION worked out at 60.1%.

Regarding `COc1ccccc1N1CCN(C(=O)Cn2nc(C)cc2C)CC1(C)C`, the INHIBITION stood at 52.8%.

For the compound `COc1ccc(CN2CC(n3cccn3)C2)cc1F`, the INHIBITION was 4.34%.

On to `CC(C)Nc1cc(N2CCC(n3cc(C4CCCC4)nn3)CC2)ncn1`, for which the INHIBITION is reported as 16.1%.

Regarding `CCOCCOC(C)C(=O)NCc1cn2cc(Br)ccc2n1` (configuration not stated), the INHIBITION came out at -27.6%.

Regarding `CCC(O)Cn1nc(-c2ccc(C(=O)O)cc2)cc1-c1ccc(F)cc1` (configuration not stated), the INHIBITION stood at 38.05%.

As to `CCCN(CCC)S(=O)(=O)N(C)Cc1ccncc1`, the INHIBITION worked out at 53.4%.

As to `Cc1cnn(CCNCC(O)COc2cc(Cl)ccc2Cl)c1` (configuration not stated), the INHIBITION was found to be 50.3%.

On to `CC(=O)N1CCCN(C(=O)NC(C)c2ccc(C)o2)CC1` (configuration not stated), for which the INHIBITION is recorded as 11.3%.

Take `O=C1CC2(CCSC2)C(=O)N1Cc1coc(-c2cccc(F)c2)n1` (configuration not stated): the INHIBITION is reported as 3.03%.

`O=C(C1COCCO1)N1CCN(CC(F)(F)F)c2ccccc21` (configuration not stated): the INHIBITION came to -8.22%.

With `c1cncc(CN2CC[C@@H]3[C@@H]2CCN3Cc2ccc3c(c2)OCO3)c1`, the INHIBITION amounted to -8.51%.

Consider `CN(C)CCNC(=O)c1ccn(-c2ccc3ccccn23)n1`, for which the INHIBITION was found to be 13.6%.

Take `Cc1nnc2n1CCN(Cc1csc(COc3ccccc3)n1)C2`: the INHIBITION worked out at -0.113%.

On to `CCc1c(C)nc2cc(C3CCN(Cc4ccccc4F)C3)nn2c1O` (configuration not stated), for which the INHIBITION was 85.9%.

Regarding `CC(C)Nc1cc(N2CCN(Cc3ccccc3)C(CCO)C2)ncn1` (configuration not stated), the INHIBITION amounted to 9.06%.

For the compound `Cc1ccc(C)c2c(O)cc(CN3CCC(=O)NCC3C)nc12` (configuration not stated), the INHIBITION turned out to be 3.69%.

As to `COc1cc(NCC(c2ccccn2)N2CCOCC2)ncn1` (configuration not stated), the INHIBITION stood at 6.26%.

Turning to `O=C(Cn1nc(-c2ccc(F)cc2)oc1=O)NCC1CCCO1` (configuration not stated), the INHIBITION was determined as -36.1%.

In the case of `Cc1nnc2n1CCN(Cc1nc3c(F)cccc3[nH]1)C2`, the INHIBITION stood at -43.5%.

Take `Cc1cnn(CC2CCCN2CC(=O)N(C)Cc2ccc(C)o2)c1` (configuration not stated): the INHIBITION is reported as -10.3%.

With `CCn1ccc2ccc(CN3CCCC3c3nc(C(C)C)no3)cc21` (configuration not stated), the INHIBITION was found to be 61.2%.

On to `Cc1ccc2nnc(C(=O)NCCCn3cccn3)nc2c1`, for which the INHIBITION stood at 26.8%.

In the case of `c1nc2c(c(N3CCOC(Cn4cncn4)C3)n1)CCC2` (configuration not stated), the INHIBITION is -26.9%.

Consider `Cc1cc(-c2cnc(NCc3cccnc3)nc2C(C)C)on1`, for which the INHIBITION was found to be 69.4%.
